# Measurements published in publication PMC5540273 (PLoS ONE, 2017).
# Where “and” joins values, the source holds several entries; their conditions need not be identical. Equal values may be shown once. Read-outs that look alike come from different tables or passages of the source.
# Experiments:
# CAMK1B = conditions: n = 1
# CAMK1D = conditions: n = 1
# CAMK1G = conditions: n = 1
# CAMK1 = conditions: n = 1
# CAMK2A = conditions: concentration: 1 μM, replicates: in singlicate; n = 1
# CAMK2B = conditions: concentration: 1 μM, replicates: in singlicate; n = 1
# CAMK2D = conditions: n = 1
# CAMK2G = conditions: n = 1
# CAMK4 = conditions: concentration: 1 μM, replicates: in singlicate; n = 1
# CAMKK1 = conditions: concentration: 1 μM, replicates: in singlicate; n = 1
# CAMKK2 = conditions: n = 1
# CASK = conditions: n = 1
# CDC2L1 = tested on: T1, CDC2L1; conditions: n = 1
# T1 construct: gene CDK11B
# CDC2L2 = conditions: n = 1
# CDC2L5 = tested on: T2, CDC2L5; conditions: concentration: 1 μM, replicates: in singlicate; n = 1
# T2 construct: gene CDK13
# CDK11 = tested on: T3, CDK11; conditions: n = 1
# T3 construct: gene CDK19
# CDK2 = conditions: n = 1
# CDK3 = conditions: n = 1
# CDK4-cyclinD1 = conditions: concentration: 1 μM, replicates: in singlicate; n = 1
# CDK4-cyclinD3 = conditions: n = 1
# [1] = concentration: 1 μM,replicates: in singlicate, 1 µM
# [2] = concentration: 1 μM, replicates: in singlicate
# 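Note: KINOMEscan kinase panel screen.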
smiles,measurement,setting,value
CSc1nn2c(=O)cc(N3CCOCC3)nc2n1Cc1cccc(C(F)(F)F)c1C [GSK2363608],%Inh,CAMK1B; [1],31% and 0%
same,%Inh,CAMK1D; [1],9% and 19%
same,%Inh,CAMK1G; [1],0% and 11%
same,%Inh,CAMK1; [1],1% and 13%
same,%Inh,CAMK2A,0%
same,%Inh,CAMK2B,0%
same,%Inh,CAMK2D; [1],2% and 19%
same,%Inh,CAMK2G; [1],0% and 15%
same,%Inh,CAMK4,0%
same,%Inh,CAMKK1,0%
same,%Inh,CAMKK2; [1],14% and 0%
same,%Inh,CASK; [1],19% and 16%
same,%Inh,CDC2L1; [1],3% and 0%
same,%Inh,CDC2L2; [1],25% and 0%
same,%Inh,CDC2L5,0%
same,%Inh,CDK11; [1],5% and 35%
same,%Inh,CDK2; [1],6% and 0%
same,%Inh,CDK3; [1],17% and 0%
same,%Inh,CDK4-cyclinD1,0%
same,%Inh,CDK4-cyclinD3; [1],6% and 0%
Cl.c1ccc(-c2n[nH]cc2-c2ccnc(-c3ccc(CN4CCOCC4)cc3)c2)nc1 [GW776245],%Inh,CAMK1B; [2],0%
same,%Inh,CAMK1D; [2],27%
same,%Inh,CAMK1G; [2],0%
same,%Inh,CAMK1; [2],22%
same,%Inh,CAMK2A,2%
same,%Inh,CAMK2B,5%
same,%Inh,CAMK2D; [2],11%
same,%Inh,CAMK2G; [2],13%
same,%Inh,CAMK4,0%
same,%Inh,CAMKK1,26%
same,%Inh,CAMKK2; [2],19%
same,%Inh,CASK; [2],6%
same,%Inh,CDC2L1; [2],5%
same,%Inh,CDC2L2; [2],8%
same,%Inh,CDC2L5,0%
same,%Inh,CDK11; [2],0%
same,%Inh,CDK2; [2],0%
same,%Inh,CDK3; [2],46%
same,%Inh,CDK4-cyclinD1,4%
same,%Inh,CDK4-cyclinD3; [2],0%
COc1cccc(NC(=O)NC2CCN(c3ccnc(Nc4ccc(F)cc4)n3)C2)c1 (centres unmarked) [GSK1379721],%Inh,CAMK1B; [2],27%
same,%Inh,CAMK1D; [2],12%
same,%Inh,CAMK1G; [2],0%
same,%Inh,CAMK1; [2],10%
same,%Inh,CAMK2A,0%
same,%Inh,CAMK2B,0%
same,%Inh,CAMK2D; [2],6%
same,%Inh,CAMK2G; [2],22%
same,%Inh,CAMK4,0%
same,%Inh,CAMKK1,18%
same,%Inh,CAMKK2; [2],14%
same,%Inh,CASK; [2],7%
same,%Inh,CDC2L1; [2],0%
same,%Inh,CDC2L2; [2],14%
same,%Inh,CDC2L5,0%
same,%Inh,CDK11; [2],59%
same,%Inh,CDK2; [2],0%
same,%Inh,CDK3; [2],18%
same,%Inh,CDK4-cyclinD1,0%
same,%Inh,CDK4-cyclinD3; [2],0%
O=C(O)COc1ncnc2cc(-c3ccc4[nH]ncc4c3)sc12,%Inh,CAMK1B; [2],7%
same,%Inh,CAMK1D; [2],0%
same,%Inh,CAMK1G; [2],31%
same,%Inh,CAMK1; [2],0%
same,%Inh,CAMK2A,0%
same,%Inh,CAMK2B,0%
same,%Inh,CAMK2D; [2],26%
same,%Inh,CAMK2G; [2],17%
same,%Inh,CAMK4,7%
same,%Inh,CAMKK1,34%
same,%Inh,CAMKK2; [2],24%
same,%Inh,CASK; [2],0%
same,%Inh,CDC2L1; [2],8%
same,%Inh,CDC2L2; [2],0%
same,%Inh,CDC2L5,5%
same,%Inh,CDK11; [2],21%
same,%Inh,CDK2; [2],0%
same,%Inh,CDK3; [2],20%
same,%Inh,CDK4-cyclinD1,1%
same,%Inh,CDK4-cyclinD3; [2],0%
CN(C)CCN(C)C(=O)c1cc(-c2ccncc2)c(-c2ccc(Cl)c(O)c2)o1.Cl.Cl [SB-710397],%Inh,CAMK1B; [2],6%
same,%Inh,CAMK1D; [2],13%
same,%Inh,CAMK1G; [2],0%
same,%Inh,CAMK1; [2],10%
same,%Inh,CAMK2A,0%
same,%Inh,CAMK2B,0%
same,%Inh,CAMK2D; [2],0%
same,%Inh,CAMK2G; [2],1%
same,%Inh,CAMK4,0%
same,%Inh,CAMKK1,0%
same,%Inh,CAMKK2; [2],0%
same,%Inh,CASK; [2],29%
same,%Inh,CDC2L1; [2],0%
same,%Inh,CDC2L2; [2],0%
same,%Inh,CDC2L5,0%
same,%Inh,CDK11; [2],15%
same,%Inh,CDK2; [2],0%
same,%Inh,CDK3; [2],20%
same,%Inh,CDK4-cyclinD1,23%
same,%Inh,CDK4-cyclinD3; [2],9%
CCn1c(-c2ccccn2)nc2cnccc21 [SB-736398],%Inh,CAMK1B; [2],34%
same,%Inh,CAMK1D; [2],0%
same,%Inh,CAMK1G; [2],0%
same,%Inh,CAMK1; [2],0%
same,%Inh,CAMK2A,0%
same,%Inh,CAMK2B,0%
same,%Inh,CAMK2D; [2],0%
same,%Inh,CAMK2G; [2],0%
same,%Inh,CAMK4,0%
same,%Inh,CAMKK1,0%
same,%Inh,CAMKK2; [2],0%
same,%Inh,CASK; [2],2%
same,%Inh,CDC2L1; [2],27%
same,%Inh,CDC2L2; [2],0%
same,%Inh,CDC2L5,100%
same,%Inh,CDK11; [2],0%
same,%Inh,CDK2; [2],0%
same,%Inh,CDK3; [2],0%
same,%Inh,CDK4-cyclinD1,0%
same,%Inh,CDK4-cyclinD3; [2],3%
Cl.O=C(Nc1cccc(-c2nn3ncccc3c2-c2ccnc(Nc3cccnc3)n2)c1)c1c(F)cccc1F [GSK312879],%Inh,CAMK1B; [2],27%
same,%Inh,CAMK1D; [2],3%
same,%Inh,CAMK1G; [2],0%
same,%Inh,CAMK1; [2],8%
same,%Inh,CAMK2A,0%
same,%Inh,CAMK2B,0%
same,%Inh,CAMK2D; [2],0%
same,%Inh,CAMK2G; [2],13%
same,%Inh,CAMK4,0%
same,%Inh,CAMKK1,4%
same,%Inh,CAMKK2; [2],0%
same,%Inh,CASK; [2],22%
same,%Inh,CDC2L1; [2],3%
same,%Inh,CDC2L2; [2],7%
same,%Inh,CDC2L5,0%
same,%Inh,CDK11; [2],0%
same,%Inh,CDK2; [2],0%
same,%Inh,CDK3; [2],19%
same,%Inh,CDK4-cyclinD1,0%
same,%Inh,CDK4-cyclinD3; [2],4%
CN1C(=O)C(Nc2ccc(Cl)c(C(=O)O)c2)=C(c2ccc(Cl)cc2)C1=O [SB-404290],%Inh,CAMK1B; [2],0%
same,%Inh,CAMK1D; [2],17%
same,%Inh,CAMK1G; [2],100%
same,%Inh,CAMK1; [2],22%
same,%Inh,CAMK2A,17%
same,%Inh,CAMK2B,0%
same,%Inh,CAMK2D; [2],0%
same,%Inh,CAMK2G; [2],18%
same,%Inh,CAMK4,0%
same,%Inh,CAMKK1,0%
same,%Inh,CAMKK2; [2],0%
same,%Inh,CASK; [2],3%
same,%Inh,CDC2L1; [2],0%
same,%Inh,CDC2L2; [2],0%
same,%Inh,CDC2L5,1%
same,%Inh,CDK11; [2],0%
same,%Inh,CDK2; [2],13%
same,%Inh,CDK3; [2],6%
same,%Inh,CDK4-cyclinD1,0%
same,%Inh,CDK4-cyclinD3; [2],0%
Cc1nnc(-c2ccc3occ(-c4ccc(S(C)=O)cc4)c3c2)[nH]1 (centres unmarked),%Inh,CAMK1B; [2],1%
same,%Inh,CAMK1D; [2],15%
same,%Inh,CAMK1G; [2],23%
same,%Inh,CAMK1; [2],9%
same,%Inh,CAMK2A,4%
same,%Inh,CAMK2B,12%
same,%Inh,CAMK2D; [2],10%
same,%Inh,CAMK2G; [2],12%
same,%Inh,CAMK4,0%
same,%Inh,CAMKK1,14%
same,%Inh,CAMKK2; [2],14%
same,%Inh,CASK; [2],0%
same,%Inh,CDC2L1; [2],0%
same,%Inh,CDC2L2; [2],0%
same,%Inh,CDC2L5,11%
same,%Inh,CDK11; [2],0%
same,%Inh,CDK2; [2],2%
same,%Inh,CDK3; [2],7%
same,%Inh,CDK4-cyclinD1,0%
same,%Inh,CDK4-cyclinD3; [2],2%
O=C(Nc1ccccc1)Nc1cccc(Oc2ccc3nccn3n2)c1,%Inh,CAMK1B; [2],0%
same,%Inh,CAMK1D; [2],3%
same,%Inh,CAMK1G; [2],0%
same,%Inh,CAMK1; [2],0%
same,%Inh,CAMK2A,0%
same,%Inh,CAMK2B,0%
same,%Inh,CAMK2D; [2],0%
same,%Inh,CAMK2G; [2],3%
same,%Inh,CAMK4,7%
same,%Inh,CAMKK1,0%
same,%Inh,CAMKK2; [2],0%
same,%Inh,CASK; [2],16%
same,%Inh,CDC2L1; [2],0%
same,%Inh,CDC2L2; [2],5%
same,%Inh,CDC2L5,0%
same,%Inh,CDK11; [2],0%
same,%Inh,CDK2; [2],0%
same,%Inh,CDK3; [2],10%
same,%Inh,CDK4-cyclinD1,24%
same,%Inh,CDK4-cyclinD3; [2],0%
